Experiment [1] deals with Human papillomavirus type 1a protein E7 (residues 44-93). As to the kind of experiment: small molecules binding HPV E7 44-93 – biochemical, small-molecule microarray, residues 44-93, 635 nm fluorescence, primary screen (AID 1108).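 Further: E7 fragment applied at 1 µg/mL in TBST for 1 h at 4 C; score combines spot fluorescence with its signal to noise ratio.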 As to conditions: fluorescence 635 nm, higher = more signal.
Experiment [2] is described as follows: hepatitis C replication reporter changes, two-sided – Huh7 cells, luciferase reporter, HCV replication inhibitor project, primary screen (AID 1109).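 Further: huh7 hepatoma cells harbouring a luciferase neomycin HCV replicon reporter; luciferase luminescence as measure of HCV replicon replication; test concentration not given here.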 The following applies: Huh7 HCV replicon luciferase reporter, 48 h; higher = more signal. (In general: In a reporter assay the amount or activity of a reporter protein is the signal.)
The target of experiment [3] is Left-right determination factor 2 (Homo sapiens) (UniProt O00292). The experiment can be described thus: small molecules binding LEFTY2 protein – biochemical, small-molecule microarray, 635 nm fluorescence scan, primary screen (AID 1110). As to conditions: higher = more signal.
Experiment [4] deals with Calmodulin-1 (Homo sapiens) (UniProt P0DP23). As to the kind of experiment: small molecules binding calmodulin-1 with EGTA – biochemical, small-molecule microarray, Cy5-labelled CALM1, profiling panel (AID 1111).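 Further: labelled calmodulin applied in Tris saline Tween buffer holding calcium plus EGTA and DTT.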 The following applies: Cy5-CALM1 binding fluorescence, higher = more signal.
The target is the same in experiment [5]. As to the kind of experiment: small molecules binding Ca-loaded calmodulin-1 – biochemical, small-molecule microarray, Cy5-labelled CALM1, plus calcium, artefact control for SMM control-protein annotation, profiling panel (AID 1112).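 Further: score merges spot fluorescence with signal to noise from triplicate slides.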 The following applies: Cy5-CALM1 binding fluorescence, higher = more signal.
The nature of experiment [6]: probe aWnt5a binding to arrayed compounds – biochemical, biotinylated probe, 635/667 nm fluorescence, primary screen (AID 1113).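 Further: score merges 667 nm fluorescence intensity with signal-to-noise per printed feature.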 As to conditions: small-molecule microarray, higher = more signal.
The nature of experiment [7]: probe aShh binding to arrayed compounds – biochemical, biotinylated probe, 635/667 nm fluorescence, primary screen (AID 1114).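 Further: probe is biotin-labelled aShh protein from a stem cell growth factor screen; measures binding of labelled protein to compounds printed on the slide; score merges feature fluorescence at 667 nm with signal-to-noise.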 The following applies: small-molecule microarray, higher = more signal.
Experiment [8] can be described thus: probe aNog binding to arrayed compounds – biochemical, biotinylated probe, 635/667 nm fluorescence, primary screen (AID 1115).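 Further: probe is biotinylated aNog protein used at 0.15 µg/mL for 1 h at 4 C; z-score combines 667 nm fluorescence of each spot with its signal to noise.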 The following applies: small-molecule microarray, higher = more signal.
The target of experiment [9] is Torsin-1A-interacting protein 1 (Homo sapiens) (UniProt Q5JTV8). The experiment can be described thus: compound microarray binding of lysate hLAP1 – cell lysate, small-molecule microarray, COS7 lysate, 635/667 nm fluorescence, primary screen (AID 1116). The following applies: 635 nm fluorescence, higher = more signal.
Experiment [10] deals with Alpha-bungarotoxin (Bungarus multicinctus) (UniProt P60615). The experiment can be described thus: compounds binding labelled alpha-BTX control protein – biochemical, small-molecule microarray, Alexa647 label, 635/667 nm fluorescence, artefact control for SMM control protein annotation, profiling panel (AID 1117). As to conditions: alpha-BTX-A647 binding fluorescence, higher = more signal.

Experiment [11] addresses Albumin (Bos taurus) (UniProt P02769). As to the kind of experiment: compounds binding labelled BSA control protein – biochemical, small-molecule microarray, Alexa647 label, 635/667 nm fluorescence, artefact control for SMM control protein annotation, profiling panel (AID 1118).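 Further: score merges 667 nm emission intensity and signal-to-noise per printed compound spot.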 The following applies: BSA-A647 binding, fluorescence 635 nm, higher = more signal.
Experiment [12] can be described thus: probe aXIP binding to arrayed compounds – biochemical, NeuroSMM set, 635/667 nm fluorescence, primary screen (AID 1119).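 Further: probe is the protein aXip251-270 applied at 1 µg/mL to compound-printed slides; binding of probe to printed compounds measured as 667 nm fluorescence plus signal to noise.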 The following applies: small-molecule microarray, higher = more signal, called active from +8 up or from −8 down.
Experiment [13] can be described thus: probe aNOTCH3 binding on compound microarray – biochemical, small-molecule microarray, 635/667 nm fluorescence, primary screen (AID 1120).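 Further: probe is a biotin-tagged antibody raised against NOTCH3 rather than NOTCH3 protein; score merges spot fluorescence near 667 nm with spot signal to noise.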 The following applies: higher = more signal.
A short description of experiment [14]: probe aNOTCH2 binding on compound microarray – biochemical, small-molecule microarray, 635/667 nm fluorescence, primary screen (AID 1121).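 Further: score merges feature fluorescence read at 667 nm with its signal to noise.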 The following applies: higher = more signal.
The target in experiment [15] is Carbonic anhydrase 2 (Homo sapiens) (UniProt P00918). The experiment can be described thus: compounds binding carbonic anhydrase 2 – biochemical, small-molecule microarray, Alexa647-labelled CAII, profiling panel (AID 1122). As to conditions: CAII-A647 binding fluorescence, higher = more signal.
A short description of experiment [16]: COS7 lysate on small-molecule microarray, probe aHis, 635 nm (AID 1123).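 Further: z-score combines 667nm fluorescence intensity with signal-to-noise per printed compound spot.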 As to conditions: COS7 cell lysate, fluorescence, higher = more signal.
The nature of experiment [17]: probe aLAP1 signal on lysate-treated microarray – cell lysate, small-molecule microarray, COS7 lysate, primary screen (AID 1124).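 Further: lysate comes from COS7 cells expressing LAP1 and is applied at 0.3 µg/mL; score merges spot fluorescence near 667 nm with signal-to-noise over triplicate slides.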 As to conditions: probe aLAP1, fluorescence, higher = more signal.
Experiment [18] relates to Sam68 (KHDRBS1). The experiment can be described thus: compounds binding KHDRBS1 protein – biochemical, small-molecule microarray, 635 nm fluorescence, primary screen (AID 1125).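 Further: score merges 667 nm channel intensity with signal to noise over triplicate slides.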 As to conditions: higher = more signal.
Experiment [19] deals with Chordin-like protein 2 (CHRDL2). The experiment can be described thus: compounds binding chordin-like 2 – biochemical, small-molecule microarray, 635 nm fluorescence, primary screen (AID 1126).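 Further: printed compound slides probed with Chrdl2 protein at 4 µg/mL for 1 h at 4 C; score merges 667 nm emission intensity with signal to noise over three replicate slides.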 As to conditions: fluorescence 635 nm, higher = more signal.
Experiment [20] concerns the target Concanavalin-A (Canavalia ensiformis) (UniProt P02866). As to the kind of experiment: compounds binding concanavalin A lectin – biochemical, small-molecule microarray, Alexa647 label, 635 nm, artefact control for SMM control protein annotation, primary screen (AID 1127).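 Further: z combines 667 nm emission intensity with signal-to-noise across three replicate slides.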 As to conditions: ConA-A647 binding fluorescence, higher = more signal.

We go through 5 compounds from PubChem BioAssay.

Each structure is given as a SMILES string. Calls of active or inactive are those of the source.

Left-right determination factor 2 (Homo sapiens), sequence (O00292 whole entry, looked up): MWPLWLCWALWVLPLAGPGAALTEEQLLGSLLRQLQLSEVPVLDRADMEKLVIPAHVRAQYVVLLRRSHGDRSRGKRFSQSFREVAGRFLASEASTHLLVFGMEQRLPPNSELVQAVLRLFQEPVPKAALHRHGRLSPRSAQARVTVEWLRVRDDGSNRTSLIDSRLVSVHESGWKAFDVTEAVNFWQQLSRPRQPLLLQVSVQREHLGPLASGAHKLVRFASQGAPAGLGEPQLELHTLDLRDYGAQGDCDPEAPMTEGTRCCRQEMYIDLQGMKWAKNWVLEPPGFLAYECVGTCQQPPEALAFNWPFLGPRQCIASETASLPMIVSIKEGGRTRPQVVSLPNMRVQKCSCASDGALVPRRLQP
Torsin-1A-interacting protein 1 (Homo sapiens), sequence (Q5JTV8 whole entry, looked up): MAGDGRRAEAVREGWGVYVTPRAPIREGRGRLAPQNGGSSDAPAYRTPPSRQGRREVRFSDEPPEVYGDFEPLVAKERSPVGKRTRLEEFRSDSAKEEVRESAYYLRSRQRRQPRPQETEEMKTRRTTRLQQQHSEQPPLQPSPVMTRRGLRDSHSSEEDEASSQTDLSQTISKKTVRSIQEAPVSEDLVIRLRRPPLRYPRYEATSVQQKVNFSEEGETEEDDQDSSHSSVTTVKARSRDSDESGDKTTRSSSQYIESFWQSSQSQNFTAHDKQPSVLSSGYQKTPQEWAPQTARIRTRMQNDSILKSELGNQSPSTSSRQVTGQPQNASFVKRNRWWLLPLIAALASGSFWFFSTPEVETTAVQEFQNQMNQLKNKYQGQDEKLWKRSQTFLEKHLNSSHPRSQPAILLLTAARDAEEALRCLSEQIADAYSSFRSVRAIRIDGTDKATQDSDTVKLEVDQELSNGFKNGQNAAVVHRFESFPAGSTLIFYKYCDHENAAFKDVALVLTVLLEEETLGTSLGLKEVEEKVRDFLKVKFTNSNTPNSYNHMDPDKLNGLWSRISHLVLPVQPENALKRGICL
Albumin (Bos taurus), sequence (P02769 whole entry, looked up): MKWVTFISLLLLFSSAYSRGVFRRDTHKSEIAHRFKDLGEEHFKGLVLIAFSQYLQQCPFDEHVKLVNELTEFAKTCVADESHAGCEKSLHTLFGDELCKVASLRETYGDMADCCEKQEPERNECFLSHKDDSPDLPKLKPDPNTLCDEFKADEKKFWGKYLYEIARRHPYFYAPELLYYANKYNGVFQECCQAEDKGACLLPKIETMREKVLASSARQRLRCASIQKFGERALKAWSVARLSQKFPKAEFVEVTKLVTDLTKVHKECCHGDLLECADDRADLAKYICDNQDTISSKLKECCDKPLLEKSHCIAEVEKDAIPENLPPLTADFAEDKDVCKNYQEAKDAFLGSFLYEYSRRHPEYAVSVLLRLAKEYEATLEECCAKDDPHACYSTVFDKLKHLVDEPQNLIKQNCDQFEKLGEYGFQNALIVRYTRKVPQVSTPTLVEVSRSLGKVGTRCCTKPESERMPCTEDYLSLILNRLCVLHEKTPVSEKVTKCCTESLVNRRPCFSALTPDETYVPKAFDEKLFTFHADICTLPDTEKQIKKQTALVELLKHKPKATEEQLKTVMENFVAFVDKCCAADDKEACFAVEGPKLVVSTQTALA
Alpha-bungarotoxin (Bungarus multicinctus), sequence (P60615 whole entry, looked up): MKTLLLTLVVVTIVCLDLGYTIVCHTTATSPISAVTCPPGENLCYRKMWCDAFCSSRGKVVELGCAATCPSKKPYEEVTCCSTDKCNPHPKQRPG
Concanavalin-A (Canavalia ensiformis), sequence (P02866 whole entry, looked up): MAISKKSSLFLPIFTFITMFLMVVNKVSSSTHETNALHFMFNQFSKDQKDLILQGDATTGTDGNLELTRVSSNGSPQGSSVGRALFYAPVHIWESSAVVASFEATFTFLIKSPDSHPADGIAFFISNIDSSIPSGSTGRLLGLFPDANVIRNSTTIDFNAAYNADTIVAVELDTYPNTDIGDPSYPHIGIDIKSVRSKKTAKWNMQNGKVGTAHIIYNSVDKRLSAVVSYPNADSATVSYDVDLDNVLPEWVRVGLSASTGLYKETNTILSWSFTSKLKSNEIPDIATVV

Turning to `CN1C(=O)[C@]2(Cc3ccccc3)N=C(c3ccc(OCCCO)cc3)O[C@@H]2c2ccccc21`, the composite z-score in experiment [1] was 1.46; in [3], 0.235; in experiment [4], 0.33; in [5], -0.323; in experiment [6], 0.0761; in [7] it was 0.0469. The composite z-score is 0.849 in experiment [8]; 1.3 in experiment [9]; 0.51 in experiment [10]; 0.18 in experiment [11]; 0.0927 in experiment [13]; -0.0734 in experiment [14]. The composite z-score in [15] is 0.635; in experiment [16], 2.51; in experiment [17], 0.824; in experiment [18] it was 1.29; in experiment [19] it was 0.572; in experiment [20], 0.953. Further, in [2], the z-score was -1.36. The composite Z-score in experiment [12] was 0.307 (inactive).
With `C[C@]1(C(=O)NC2CC2)c2ccccc2C(=O)N(Cc2cc(C(F)(F)F)cc(C(F)(F)F)c2)[C@H]1c1ccc(CO)cc1`, the composite z-score in experiment [1] was 1.29; in [3], 0.122; in experiment [4] it was 0.224; in experiment [5], 0.114; in experiment [6] it was -0.0478; in [7] it was -0.276. For the same compound, the composite z-score in experiment [8] was 0.467; in [9], 0.207; in [10], 1.48; in experiment [11], -0.0744; in experiment [13], 0.208; in [14] it was -0.0712. Moreover, the composite z-score stood at 0.412 in experiment [15]; 1.28 in experiment [16]; 0.283 in experiment [17]; 1.32 in experiment [18]; 0.39 in [19]; 0.835 in experiment [20]. In addition, the z-score in experiment [2] was -0.106. Further, in experiment [12], the composite Z-score is 0.676 (inactive).
As for `C=CCOC(=O)[C@H]1[C@@H]2C(=O)O[C@@H](c3ccccc3)[C@@H](c3ccccc3)N2[C@@H](c2ccc(OCCOC(=O)[C@@H]3C[C@@H]4C(=O)N[C@@H](CCCC[N+](C)(C)C)C(=O)N4[C@@H]3c3ccc(O)cc3)cc2)[C@]12C(=O)Nc1ccccc12`, the composite z-score in experiment [1] was 1.26; in experiment [3], 0.498; in experiment [4] it was -0.0632; in [5] it was -0.499; in [6], -0.0398; in experiment [7], 0.123. Besides, the composite z-score in experiment [8] was -0.13; in [9] it was 0.425; in [10], 0.428; in experiment [11], 0.0987; in experiment [13] it was 0.011; in experiment [14], -0.171. Also, the composite z-score worked out at 0.624 in [15]; 0.875 in experiment [16]; 0.284 in experiment [17]; 1.31 in experiment [18]; 1.08 in [19]; 1.12 in experiment [20]. The compound further registered a z-score in experiment [2] of -1.11. Moreover, the composite Z-score in experiment [12] is 0.0848 (inactive).
With `COc1cc2c(cc1O)C(C1CC1)N(Cc1cc3c(cc1Br)OCO3)CC2` (stereo not given), the composite z-score in experiment [1] is 0.0206; in experiment [3], -1.25; in [4], -0.515; in experiment [5], -0.58; in [6] it was -0.124; in experiment [7], -0.134. For the same compound, the composite z-score in experiment [8] was -0.33; in [9] it was -0.447; in [10] it was -0.745; in experiment [11] it was 0.137; in experiment [13], -0.318; in experiment [14] it was -0.0703. The composite z-score was 0.593 in experiment [15]; 0.478 in [16]; 0.283 in [17]; -1.09 in [18]; -0.14 in experiment [19]; -0.207 in experiment [20]. Also, the z-score in experiment [2] was -3.51. For the same compound, the composite Z-score in [12] was -0.431 (inactive).
Regarding `CCc1oc(CC[C@@H](CO)NC(=O)NCCn2cc(C3(O)CCCCC3)nn2)c(C(=O)OC)c1C(=O)OC`, the composite z-score was 0.814 in experiment [1]; 0.905 in experiment [3]; -0.22 in experiment [4]; -0.657 in [5]; 0.048 in [6]; 0.381 in [7]. Also, the composite z-score in experiment [8] is -0.0645; in [9] it was 0.946; in experiment [10], 0.336; in experiment [11], -0.272; in experiment [13], 0.232; in experiment [14], -0.0813. The composite z-score in experiment [15] is -0.0227; in experiment [16], 0.376; in experiment [17], 0.731; in experiment [18], 1.18; in [19], 0.915; in [20], 1.11. In [2], this compound yielded a z-score of 0.524. Also, in experiment [12], the composite Z-score is -0.0435 (inactive).
